# Pf Dd2 inh – Plasmodium falciparum Dd2 growth inhibition | 120,000 tested, 4.3% active | AID 1347417 | P. falciparum Dd2 growth, SYBR Green, 72 h | Potency, µM (titrated, usually from 28.9 µM), inactives show at the top dose activity, negative = inhibition, usual class: inhibitors; active means well fitted inhibition curve with a large enough effect;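 further: plate controls were DMSO vehicle for no effect and reference drug for full effect; nearly all actives have a fitted effect of over 65% in size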
#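 Infected erythrocytes (Dd2, 0.3% parasitemia, 2.5% hematocrit final) are added to compound in RPMI-1640/Albumax II medium, grown 72 h at 37C in low oxygen, then lysed with saponin/Triton-X containing SYBR Green and read by fluorescence.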
# Starred values were filed as active, the others as inactive; i = inactive; [ ] = remark or other dose. Only a selection was taken, and hits are over-represented in it overall. Potency means the concentration at half of the fitted maximal effect.
SMILES,Pf Dd2 inh
c1ccc(-c2noc(-c3cncnc3N3CCN(c4ccccc4)CC3)n2)cc1,-11.3%
Cc1cc(C(=O)N2CCCN(S(=O)(=O)c3ccccc3)CCC(=O)NCC2)nn1C,-5.4%
Cc1cc(CN2CCC3(C2)NC(=O)c2ccccc2O3)no1 (stereo not given),-18.0%[44.1 µM]
O=C(C1CCC1)N1CCCC(Cc2nncn2CC2CC2)C1 (stereo not given),0.6%
CCc1ccccc1NC(=O)N1CCC(Oc2ncccc2C(=O)N2CCOCC2)C1 (stereo not given),16.9%
Cc1ccccc1-n1ncc(C(C)NC(=O)c2cc(F)ccc2F)c1C (stereo not given),-20.6%
CC(=O)Nc1cccc(NC(=O)CSc2ccc(-c3sc(-c4ccccc4)nc3C)nn2)c1,8.91µM*
CC(C)c1nncn1C1CCN(S(=O)(=O)Cc2cccc(Cl)c2)CC1,-22.7%
NC(=O)CN1CCCC(c2nc(-c3cn4ccccc4n3)no2)C1 (stereo not given),-16.8%
COc1ccc(C(=O)N2CCc3nc(C)nc(-c4ccc(OC)cc4)c3C2)cc1,-9.1%
Cc1ccc(C(=O)NCC(=O)N2CCCCCCNC(=O)CC2c2ccccc2)s1 (stereo not given),12.3%
N#Cc1cccc(NC(=S)N[C@H]2CO[C@H]3[C@@H]2OC[C@@H]3n2nnnc2Oc2cccc(N3CCOCC3)c2)c1,8.91µM*
COc1ccc(OCC(=O)N2CCN(C(=O)c3cc(OC)c(OC)c(OC)c3)CC2)cc1,17.0%
COc1ccc(Nc2cc3c(cn2)CN(Cc2ccncc2)CCN3)cn1,-5.7%[44.1 µM]
CC(C)(C)c1nc(C(=O)N2CCN(c3ncccn3)CC2)n2ccncc12,5.01µM*
Cc1cccc(Cn2nnc3c(=O)[nH]c(C4CCCN(C(=O)c5ccc(C(C)(C)C)cc5)C4)nc32)c1 (stereo not given),1µM*
Cc1ccc(C)c(Nc2nn3c(=O)c4ccc(C(=O)NCCc5ccccc5)cc4nc3s2)c1,6.4%
Cc1cccc(C(=O)N2CCCN(Cc3ccncc3)C(c3ccccc3)CC(=O)NCC2)c1 (stereo not given),2.24µM*
O=C(c1cncc(N2CCCC(CCc3cccc(F)c3)C2)n1)N1CCCCC1 (stereo not given),11.2µM*
CC(=O)N1CCCC1c1nc2ccccc2n1Cc1ccc(F)cc1 (stereo not given),22.9%
CCCC1=Nc2cc(C(=O)NCCc3ccc(OC)c(OC)c3)ccc2Sc2ccc(C)cc21,10µM*
O=C(Cc1c[nH]c(=O)[nH]c1=O)N1C[C@@H](CN2CCOCC2)[C@@H](CO)C1,-3.3%
Cc1ccc(S(=O)(=O)N2CCCC(CCC(=O)NC3CCS(=O)(=O)C3)C2)cc1 (stereo not given),3.9%
COCC(=O)Nc1ccc(-c2noc([C@@H]3CCCN3Cc3ccc(S(C)(=O)=O)cc3)n2)cn1,-25.8%
COc1cccc(CN2C(=O)OC3(CCN(C(=O)C(C)C)CC3)C2(C)c2cccnc2)c1 (stereo not given),i
SMILES,Pf Dd2 inh
COCC1CN(S(=O)(=O)c2cccnc2)CC12CCNCC2 (stereo not given),21.1%
COc1ccccc1N1CCN(C(=O)C[C@@H]2O[C@H](CNC(=O)c3ccc(N(C)C)cc3)[C@@H](O)[C@H]2O)CC1,i
CCN(C1CCOCC1)C1CN(C(=O)C2CCOC2)C1 (stereo not given),6.0%
CCCCNC(=O)CN1C(=O)NC2(CCC(C)CC2)C1=O (stereo not given),-16.1%
COc1ccc(CN2C(=O)[C@@H]3C[C@@H](CN3C3CCCC3)Oc3ccccc32)cc1,10µM*
CN(C)C[C@@H]1CN(c2ccccn2)C[C@H]1NC(=O)NC1CCCCC1,-23.1%
COCc1nn(CC(=O)N(C)Cc2nccs2)c(=O)n1-c1ccccc1,-10.4%
COc1ccc(NC(=O)c2c(C)oc3ccc(O)c(CN4CCCC(C)C4)c23)cc1Cl (stereo not given),0.398µM*
CC(C)CNc1ccc2c(n1)C(C)(C(=O)Nc1ccncc1)CN(Cc1ccccc1)C2 (stereo not given),2.24µM*
Cc1cc(C)n(CCC(=O)N2CCc3c(c(C(=O)N4CCOCC4)nn3CCc3ccccc3)C2)n1,-20.5%
CC(=O)Nc1ccc(S(=O)(=O)N[C@@H]2C=C[C@@H](c3c(C)nn(-c4ccc(C(C)(C)C)cc4)c3C)C2)cc1,i
O=C(CCC1N=C2c3ccccc3N=C(SCc3cccc(Cl)c3)N2C1=O)NCCc1ccccc1 (stereo not given),38.0%
Cc1[nH]ncc1C(=O)N[C@@H]1CN(S(C)(=O)=O)C[C@H]1CN(C)C,6.2%
COc1ccc(C2c3c(oc4ccc(C)cc4c3=O)C(=O)N2CCCN2CCOCC2)cc1OC (stereo not given),-7.3%
O=C1CCN(C(=O)C2CCC2)CCCC(C(=O)N2CCN(c3ccccn3)CC2)CCN1 (stereo not given),0.7%
Cc1ccc(C(=O)N2CCCN(S(=O)(=O)c3ccccc3)CCC(=O)NCC2)s1,-10.6%
O=C(c1ccno1)N1C[C@@H](F)[C@@H](OCc2nc3ccc(F)cc3[nH]2)C1,-29.3%[44.1 µM]
CCOc1ccc(C(=O)NC2CCN(c3cc(-c4ccccc4)[nH]n3)CC2)cc1,-4.9%
Cc1ccc(-n2ncc(C(=O)NCc3cccs3)c2C2CCN(C(=O)OC(C)(C)C)CC2)c(C)c1,11.2µM*
Cn1cc(C(=O)NCC2CN(Cc3ccccc3)CC23CN(c2ccccc2)C3)cn1 (stereo not given),i
CC1=C[C@@H](CNCc2ccccc2O)[C@H](C(C)C)C[C@H]1Cc1nc2c(C)cccc2[nH]1,-24.6%[44.1 µM]
Cc1noc(C2CC3(CCN(C(=O)C4CCCC4)CC3)CN2C)n1 (stereo not given),-1.5%

# Screening results deposited in PubChem BioAssay by National Center for Advancing Translational Sciences (NCATS).
